HT1080-NT tox – qHTS for induction of synthetic lethality in tumor cells producing 2HG: qHTS for the HT-1080-NT fibrosarcoma cell line | HT-1080-NT fibrosarcoma viability, CellTiter-Glo ATP luminescence, 48 h | Potency, µM (titrated, usually from 46.1 µM), inactives show at the highest dose activity, negative = less viability, actives largely listed as cytotoxic | 360,000 compounds, 1.6% hits | AID 686970, 2013;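 note: NT is the 2HG producing partner of a matched IDH1 knockdown line; potency is the fitted concentration of half-maximal effect; 0% = DMSO-treated cells and -100% = media-only wells without cells; nearly all actives have a fitted effect of over 55% in size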
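Viability by CellTiter-Glo luminescence after 48 h compound exposure at 37C of HT-1080-NT cells (750/well, RPMI, 5% FBS). % activity scaled between DMSO wells and medium-only wells, then curve-fitted and categorized by curve class.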
DT40 TDP1 CPT – qHTS for Inhibitors of human tyrosyl-DNA phosphodiesterase 1 (TDP1): qHTS in cells in presence of CPT. chicken DT40 Tdp1-/-;hTDP1 cells + 20 nM CPT, ATP luminescence, 48 h. Potency, µM (doses to about 46.2 µM), without a hit: top-dose activity change, negative = growth inhibition, usual class: inhibitors. 420,000 compounds, 12% hits. AID 686979, 2013; note: potency is the fitted concentration of half-maximal effect; nearly all actives have a fitted effect of over 55% in size
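Chicken DT40 Tdp1-/- cells stably complemented with human TDP1 were seeded at 400 cells/well in medium containing 20 nM camptothecin, exposed to pin-transferred compounds, and grown at 37 °C for at least 48 hr. Viability was read as ATP luminescence.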
DT40 TDP1 no CPT – qHTS for Inhibitors of human tyrosyl-DNA phosphodiesterase 1 (TDP1): qHTS in cells in absence of CPT | DT40 Tdp1-/- hTDP1 cells, no CPT, ATP luminescence, 48 h | 420,000 compounds, 15% hits | Potency, µM (titrated, usually from 46.2 µM), for inactives: top-dose activity change, negative = growth inhibition, actives largely listed as inhibitors; note: potency is the fitted concentration of half-maximal effect; nearly all actives have a fitted effect of over 55% in size
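No-CPT arm: Tdp1-/-;hTDP1 DT40 cells (400/well) plus compounds, incubated ≥48 hr at 37 °C. Readout CellTiter-Glo luminescence.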
HT1080 IDH1KD tx – qHTS for induction of synthetic lethality in tumor cells producing 2HG: qHTS for the HT-1080-IDH1KD cell line; HT-1080 IDH1 knockdown viability, ATP luminescence, 48 h; Potency, µM (doses to about 46.1 µM), inactives show top-dose activity, negative = toxicity, most hits filed as cytotoxic; 360,000 compounds, 2% hits; AID 686971, 2013;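 note: potency is the fitted concentration of half-maximal effect; 0% = DMSO wells and -100% = cell-free medium wells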
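Luminescent ATP read-out (CellTiter-Glo, 10 min at room temperature) after 48 h compound exposure at 37 °C gave viability of IDH1-knockdown HT-1080 cells. Activity was normalised to DMSO and cell-free wells, then fitted as concentration-response curves.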
IL1B secr inh – qHTS for Inhibitors of Inflammasome Signaling: IL-1-beta AlphaLISA Primary Screen; 360,000 compounds, 4.7% hits; activity change, % at 57.5 µM; AID 743279, 2014; THP-1 LPS/ATP IL-1B secretion, AlphaLISA, 16 h; hits give low values; in the data active = activity change below about -50%; inconclusive = mostly about -30% to -49%
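Secreted IL-1B measured by AlphaLISA bead assay after 16 h compound exposure of THP-1 cells; compounds (final up to 57.5 uM) added 1 h before LPS (250 ng/mL) and ATP (1.25 mM) stimulation; lower signal means less secretion.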
Active calls of the source: *. A selection: hits, their analogues and other compounds. The true share with any hit is near 19%. Unless noted, calls come from the whole dose curve; as a rule, active = well fitted curve in the direction sought with a large enough effect; inconclusive = small, poorly fitted or top-dose-only effect, or another doubt; inactive = no such curve, though single readings can be large; an effect the other way counts as inactive or inconclusive. Unless noted, % is set by controls: 0 for no effect and ±100 for the full control effect.

`CC(=O)c1ccc(NC(=O)Nc2nnc(N3CCCC(C)C3)s2)cc1` (centres undefined) gave DT40 TDP1 CPT 6.51µM* and DT40 TDP1 no CPT 18.4µM*.
CCOC(=O)C1(Cc2ccccc2C)CCCN(C(=O)CCn2nccc2C)C1 (centres undefined) was read as HT1080-NT tox 13.9%, DT40 TDP1 CPT inconclusive, DT40 TDP1 no CPT 13µM*, HT1080 IDH1KD tx -0.6% and IL1B secr inh 37.6.
For O=C1N[C@H]2CC=C[C@H]2Nc2ccccc21 the results were HT1080-NT tox -4.0%, DT40 TDP1 CPT 13µM*, DT40 TDP1 no CPT 16.4µM*, HT1080 IDH1KD tx -4.2% and IL1B secr inh -14.7.
Screening CSc1cccc(NC(=O)C2CCN(S(=O)(=O)c3ccc4c(c3)CCCN4C(=O)C3CCC3)CC2)c1 returned DT40 TDP1 CPT inconclusive and DT40 TDP1 no CPT 11.6µM*.
NC(=S)N/N=C\c1ccc(-c2cccc(Cl)c2Cl)o1 was read as HT1080-NT tox -29.1%, DT40 TDP1 CPT 5.17µM*, DT40 TDP1 no CPT 4.61µM*, HT1080 IDH1KD tx -14.4% and IL1B secr inh 0.0.
CCCCN(CCCC)CCNC(=O)c1cc(-c2cccnc2)nc2ccc(S(=O)(=O)N3CCC(C)CC3)cc12 was read as DT40 TDP1 CPT 3.66µM* and DT40 TDP1 no CPT -2.0%.
CCCN(CCC)CCCNC(=O)c1cn(-c2ccc(OC)cc2)c(=O)c2ccccc12 was read as HT1080-NT tox 1.1%, DT40 TDP1 CPT 1.2%, DT40 TDP1 no CPT 22.3%, HT1080 IDH1KD tx 16.4% and IL1B secr inh -12.6.
Screening CCOC(=O)C1CCCN(C(=O)c2cccc(OC(F)(F)F)c2)CC1 (centres undefined) returned HT1080-NT tox -0.5%, DT40 TDP1 CPT inconclusive, DT40 TDP1 no CPT -13.7%, HT1080 IDH1KD tx 1.2% and IL1B secr inh -5.3.
COc1ccc(Nc2nc(C(F)(F)F)nc(C)c2C#N)cc1 was read as HT1080-NT tox 0.4%, DT40 TDP1 CPT 1.1%, DT40 TDP1 no CPT -6.1%, HT1080 IDH1KD tx 0.8% and IL1B secr inh 19.6.
CCOC(=O)/C(C)=C1\NC(C)(C)Cc2ccccc21 was read as HT1080-NT tox 8.4%, DT40 TDP1 CPT -22.7%, DT40 TDP1 no CPT inconclusive, HT1080 IDH1KD tx -0.8% and IL1B secr inh 5.2.
For Cc1ccc(OCC(=O)Nc2ccc3c(c2)nc(CCN2CCN(c4ccccn4)CC2)n3C)cc1 the results were HT1080-NT tox 20.6µM*, DT40 TDP1 CPT 23.1µM*, DT40 TDP1 no CPT 20.6µM*, HT1080 IDH1KD tx 20.6µM* and IL1B secr inh 47.8.
For Cc1[nH]c2ccccc2c1CCNC(=O)c1ccc2nccnc2c1 the results were HT1080-NT tox 6.6%, DT40 TDP1 CPT -28.9%, DT40 TDP1 no CPT -23.4%, HT1080 IDH1KD tx -6.4% and IL1B secr inh 1.7.
Screening COC(=O)COc1ccc(C2NC(=O)NC(c3ccccc3)=C2C(C)=O)cc1Br (centres undefined) returned HT1080-NT tox 8.4%, DT40 TDP1 CPT 1.6%, DT40 TDP1 no CPT 0.5%, HT1080 IDH1KD tx 4.1% and IL1B secr inh -71.2*.
For COc1ccc(CC(NC(C)=O)C(=O)NC2CCN(S(=O)(=O)c3ccc(NC(C)=O)cc3)CC2)c(OC)c1 (centres undefined) the results were HT1080-NT tox -1.7%, DT40 TDP1 CPT 25.5%, DT40 TDP1 no CPT -5.5%, HT1080 IDH1KD tx 2.9% and IL1B secr inh -17.4.
COc1ccccc1Cc1nc2ccccc2nc1SCC(=O)N1CCC(C)CC1 was read as DT40 TDP1 CPT 16.4µM* and DT40 TDP1 no CPT 9.2µM*.
Screening O=C(Nc1ccc(F)cc1F)c1ccc(CN2CC(=O)N3CCCCC3C2=O)cc1 (centres undefined) returned DT40 TDP1 CPT inconclusive and DT40 TDP1 no CPT -24.4%.
Screening COc1ccccc1-c1nnc(SCC(=O)NC2CCS(=O)(=O)C2)n1CCc1ccccc1 (centres undefined) returned HT1080-NT tox -1.9%, DT40 TDP1 CPT -1.6%, DT40 TDP1 no CPT 0.9%, HT1080 IDH1KD tx -5.3% and IL1B secr inh 11.4.
`CCCNC(=O)N(C)C[C@@H]1Oc2cc(C#CC(C)(C)O)ccc2S(=O)(=O)N([C@H](C)CO)C[C@H]1C` gave HT1080-NT tox 7.9%, DT40 TDP1 CPT 2.2%, DT40 TDP1 no CPT 23.7%, HT1080 IDH1KD tx 3.7% and IL1B secr inh -0.1.
Screening O=C(NCc1ccccc1)c1ccc2c(c1)N(Cc1ccccc1)C(=O)c1ccccc1S2(=O)=O returned DT40 TDP1 CPT -8.9% and DT40 TDP1 no CPT inconclusive.
Screening COc1cccc(-c2nc3cc4c(cc3cc2CN(C(=O)c2cc(C)nn2C)C2CC2)CCC4)c1OC returned DT40 TDP1 CPT 4.11µM* and DT40 TDP1 no CPT 16.4µM*.
Screening COC(=O)C1=CN(c2ccc(C)cc2)C(N)=C(C#N)C1c1ccc(OC)cc1 (centres undefined) returned HT1080-NT tox -28.2%, DT40 TDP1 CPT inconclusive, DT40 TDP1 no CPT inconclusive, HT1080 IDH1KD tx inconclusive and IL1B secr inh -0.1.
Cc1ccc(SCCNC(=S)Nc2ccc(C)cc2C)cc1 was read as HT1080-NT tox 9.1%, DT40 TDP1 CPT 0.7%, DT40 TDP1 no CPT 3.2%, HT1080 IDH1KD tx 4.8% and IL1B secr inh 0.0.
For Cc1ccc(NC(=O)c2ccccc2SCC(=O)N2CCCC2)cc1S(=O)(=O)N(C)C the results were HT1080-NT tox 0.6%, DT40 TDP1 CPT -6.1%, DT40 TDP1 no CPT -12.2%, HT1080 IDH1KD tx -1.3% and IL1B secr inh 1.7.
For CC(=O)NCCC(=O)Nc1cc(S(=O)(=O)N2CCCCC2)ccc1Oc1ccccc1 the results were HT1080-NT tox -5.5%, DT40 TDP1 CPT -24.7%, DT40 TDP1 no CPT -10.4%, HT1080 IDH1KD tx -11.1% and IL1B secr inh -1.2.
Screening O=S(=O)(Nc1ccc(Br)cc1F)c1ccc2nc(-c3ccccc3)[nH]c2c1 returned DT40 TDP1 CPT -21.4% and DT40 TDP1 no CPT inconclusive.
CCn1cc(C(=O)N2CCN(c3cccc(Cl)c3)CC2)c(=O)c2cc(S(=O)(=O)N3CCCCC3)ccc21 was read as DT40 TDP1 CPT -9.5% and DT40 TDP1 no CPT 0.6%.

Screening results from PubChem BioAssay.
